In PubChem BioAssay (Tox21):
“And” between values parts separate entries of the source, which are not always exact repeats. Equal entries are not always repeated. A number with no mark means an inactive call. The source made the active and inactive calls. Calls come from the whole dose curve.

target: Muscarinic acetylcholine receptor M1 (Homo sapiens) (UniProt P11229); assay: Cholinergic receptor muscarinic 1 (CHRM1) small molecule agonists, cell-based qHTS assay (AID 1963589); settings: CHRM1-CHO cells, agonist mode, calcium flux fluorescence; series mostly up to 76.8 µM; activation: at the top concentration; note: nearly all actives have a fitted effect of over 35% in size
From the text: National Center for Advancing Translational Sciences [NCATS]
Division of Preclinical Innovation [DPI]
U.S. Environmental Protection Agency [EPA]
National Institutes of Environmental Health Sciences [NIEHS]
National Toxicology Program [NTP]
U.S. Food and Drug Administration [FDA]
The CHRM1 is a muscarinic receptor. This receptor plays a crucial role in learning and memory processes and has long been identified as a promising therapeutic target for the improvement of cognitive decline in Alzheimer's disease (AD). The CHRM1-CHO cell line stably expressing human muscarinic acetylcholine receptor M1 (CHRM1) can be used for screening agonists and antagonists of interactions between CHRM1 and its ligands. The CHRM1-CHO Calcium Flux Assay is a homogeneous fluorescence-based assay for detecting the intracellular calcium level using FDSS kinetic plate reader system.
CHRM1-CHO cells were dispensed at 1000 cells/3uL/well in 1536-well black-clear bottom plates using a Multidrop Dispenser. After the assay plates were incubated at a 37 C/5% CO2 incubator for 18 h, 3 uL of Dye Loading Buffer was transferred to the assay plate by a Flying Reagent Dispenser. The assay plates were incubated at 37 C for 1h. For agonist mode, 23 nL of compounds dissolved in DMSO, positive controls or DMSO only was transferred to the assay plate by a pin tool. […] Each test compound was measured at 15 concentrations in three independent runs.
% is set by controls: 0 for no effect and ±100 for the full control effect; potency is the fitted concentration of half-maximal effect.

Chain of Muscarinic acetylcholine receptor M1 (Homo sapiens) (P11229 whole entry, looked up): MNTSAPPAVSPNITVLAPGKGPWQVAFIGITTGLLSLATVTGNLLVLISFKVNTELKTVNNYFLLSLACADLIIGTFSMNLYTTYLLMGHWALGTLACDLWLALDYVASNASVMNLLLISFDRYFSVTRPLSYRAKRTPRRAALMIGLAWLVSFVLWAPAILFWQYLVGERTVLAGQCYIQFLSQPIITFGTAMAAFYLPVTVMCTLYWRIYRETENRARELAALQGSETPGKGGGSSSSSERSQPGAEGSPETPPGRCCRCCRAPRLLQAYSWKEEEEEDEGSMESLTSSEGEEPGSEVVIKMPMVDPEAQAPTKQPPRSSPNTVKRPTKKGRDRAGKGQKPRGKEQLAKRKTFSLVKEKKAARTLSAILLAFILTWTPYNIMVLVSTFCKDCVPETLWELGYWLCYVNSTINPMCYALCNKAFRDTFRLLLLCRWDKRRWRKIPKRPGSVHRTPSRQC

Row | Compound | activation | Potency
1 | Cc1ccc(C)cc1 | 0.274% | –
2 | O=C1OC(=O)C2CC=CCC12 (stereo not given) | 1.37% | –
3 | C#CC(C)(O)CC(C)C (stereo not given) | 0.358% | –
4 | C1CCC2OC2C1 (stereo not given) | -0.0482% | –
5 | O=C1OC(=O)c2ccc3c4c(ccc1c24)C(=O)OC3=O | 0.142% | –
6 | COC(=O)c1ccc(C)cc1C1=NC(C)(C(C)C)C(=O)N1 (stereo not given) | 0.0172% | –
7 | Cc1ccc(-c2ccccc2)cc1 | -0.0079% | –
8 | O=C1OC2(c3cc(Br)c(O)c(Br)c3Oc3c2cc(Br)c(O)c3Br)c2c(Cl)c(Cl)c(Cl)c(Cl)c21 | – | 49.1 µM (active) and 33.4 µM (active)
9 | C=CC(=O)OCCCCCCCC | 0.0289% | –
10 | Cc1c(C(=O)c2c[nH]n(C)c2=O)ccc(S(C)(=O)=O)c1C1=NOCC1 | 0.074% [at 35.3 µM] | –
11 | CN1CCCC1=O | – | inactive
12 | CC(C)c1cccc(O)c1 | 3.88% | –
13 | C=CC(C)(O)CC/C=C(\C)CCC=C(C)C (stereo not given) | -1.05% | –
14 | CCN(CC)CC(=O)OCC(=O)[C@@]1(O)CC[C@H]2[C@@H]3CCC4=CC(=O)CC[C@]4(C)[C@H]3[C@@H](O)C[C@@]21C | 0.728% [at 35.3 µM] | –
15 | CC(C)C1CCC(O)CC1 (stereo not given) | -0.082% | –
16 | COS(=O)(=O)O | -0.144% | –
17 | O=S(=O)(O)c1ccc(N=Nc2c(O)ccc3cc(S(=O)(=O)O)ccc23)cc1 | – | inactive
18 | CC(C=O)c1ccccc1 (stereo not given) | 0.047% | –
19 | CC1CCC(C(C)C)C(O)C1 (stereo not given) | – | inactive
20 | CC(C)CC(C)O (stereo not given) | – | inactive

Row | Compound | activation | Potency
21 | COc1cc(CCC(C)=O)ccc1O | -0.546% | –
22 | COC(=O)CCC(=O)O | 1.31% | –
23 | CCn1cc(C(=O)O)c(=O)c2cnc(N3CCNCC3)nc21 | -0.0038% [at 35.3 µM] | –
24 | Cc1c(I)c(=O)n(-c2ccccc2)n1C | – | 37.9 nM (active)
25 | O=c1[nH]cnc2c1ncn2[C@@H]1O[C@H](CO)[C@@H](O)[C@H]1O | 0.0263% [at 35.3 µM] | –
26 | C=C[C@H]1CN2CC[C@H]1C[C@H]2[C@H](O)c1ccnc2ccc(OC)cc12 | – | inactive
27 | CCCCCCCCCC/C=C/C#N | -0.101% | –
28 | CC1(C)[C@H]2CC[C@]1(C)[C@H](O)C2 | 0.471% | –
29 | CCCCCCCCCOS(=O)(=O)O | 14.3% | –
30 | CCOc1ccc(N)c([N+](=O)[O-])c1 | 0.022% | –
31 | CC(=O)OCc1ccco1 | – | inactive
32 | NCC1CCCC(CN)C1 (stereo not given) | -0.681% | –
33 | CCC(=O)OC/C=C(\C)CCC=C(C)C | 0.362% | –
34 | CCC(C)SSC(C)CC (stereo not given) | 1.59% | –
35 | CC(C)=CCC/C(C)=C/C#N | -0.537% | –
36 | O=C[C@H](O)[C@H](O)[C@H](O)CO | 0.0337% | –
37 | Cc1ccc(-c2ccccc2C#N)cc1 | -0.301% [at 35.3 µM] | –
38 | CC(CCC(=O)O)C(=O)O (stereo not given) | -0.517% | –
39 | O=C(O)CSCC(=O)NC1CCSC1=O (stereo not given) | 0.0228% [at 35.3 µM] | –
40 | CC(C)CCO | 0.311% | –
